About 8,800 targets were measured; listed, in parts, are those with a hit and a random draw of the rest. About 0.5% of all pairs of compound and target were hits.
Tests used:
Experiment in all cases: log2 fold change, soluble protein after heating vs DMSO (PISA); higher = thermal stabilisation; K562 lysate, 10 uM; active = over 0.2 and 3.5 SD of the protein, either way, in both replicates (recomputed)
nilotinib = compound: Cc1cn(-c2cc(NC(=O)c3ccc(C)c(Nc4nccc(-c5cccnc5)n4)c3)cc(C(F)(F)F)c2)cn1 [nilotinib]
Summary of the method: (§1)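 Values give the log-two fold change in thermal stability against solvent controls, from duplicates. Crude K562 extract at 1 mg/mL protein, made by dounce homogenisation in PBS pH 7.4 with 1 mM MgCl2, was treated with 10 μM compound for 30 min. After 3 min heating across 48°C-58°C, aliquots were pooled, adjusted to 0.5% NP-40 at 4°C and centrifuged at 21,000xg for 90 min. The supernatant was measured by TMTpro 16plex LC-MS/MS with channel sums equalised.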

[1] = compound: Cc1nc(Nc2n[nH]c3c2CN(C(=O)N[C@H](CN(C)C)c2ccccc2)C3(C)C)c2sccc2n1
Summary of the method: as §1

dasatinib = compound: Cc1nc(Nc2ncc(C(=O)Nc3c(C)cccc3Cl)s2)cc(N2CCN(CCO)CC2)n1 [dasatinib]
Summary of the method: as §1

[2] = compound: Cc1ncc(-c2ccnc(Nc3ccc(S(C)(=O)=O)cc3)n2)n1C(C)C
Summary of the method: as §1

[3] = compound: Cn1cc(-c2ccc3c(c2)CCN3C(=O)Cc2cccc(C(F)(F)F)c2)c2c(N)ncnc21
Summary of the method: as §1

quisinostat = compound: Cn1cc(CNCC2CCN(c3ncc(C(=O)NO)cn3)CC2)c2ccccc21 [quisinostat]
Summary of the method: as §1

tipifarnib = compound: Cn1cncc1[C@@](N)(c1ccc(Cl)cc1)c1ccc2c(c1)c(-c1cccc(Cl)c1)cc(=O)n2C [tipifarnib]
Summary of the method: as §1

[4] = compound: NC(=O)Nc1cc(-c2cccc(F)c2)sc1C(=O)N[C@H]1CCCNC1
Summary of the method: as §1

[5] = compound: NC(=O)c1cnc(N[C@@H]2CCCC[C@@H]2N)nc1Nc1cccc(-n2nccn2)c1
Summary of the method: as §1

[6] = compound: NC1(c2ccc(-c3nc4ccn5c(=O)[nH]nc5c4cc3-c3ccccc3)cc2)CCC1
Summary of the method: as §1

Measured: log2 fold change

SKA1 (UniProt Q96BD8)
inactive: nilotinib -0.095 | [1] 0.052 | dasatinib -0.034 | [2] 0.023 | [3] -0.032 | quisinostat -0.104 | tipifarnib 0.039 | [4] 0.038 | [5] -0.042 | [6] 0.014

SH3GL1 (UniProt Q99961)
UniProt Q99961, sequence (Q99961 whole entry, looked up): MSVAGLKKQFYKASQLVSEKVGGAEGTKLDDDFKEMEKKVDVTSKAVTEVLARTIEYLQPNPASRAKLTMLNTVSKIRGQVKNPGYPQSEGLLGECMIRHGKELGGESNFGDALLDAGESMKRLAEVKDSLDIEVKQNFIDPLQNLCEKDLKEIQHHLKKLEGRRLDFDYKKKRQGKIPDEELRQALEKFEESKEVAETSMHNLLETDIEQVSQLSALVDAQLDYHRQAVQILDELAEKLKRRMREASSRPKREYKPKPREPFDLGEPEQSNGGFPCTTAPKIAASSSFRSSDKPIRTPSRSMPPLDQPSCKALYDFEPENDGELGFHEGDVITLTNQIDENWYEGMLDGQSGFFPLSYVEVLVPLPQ
inactive: nilotinib -0.01 | [1] 0.029 | dasatinib -0.024 | [2] 0.01 | [3] -0.009 | quisinostat -0.046 | tipifarnib 0.015 | [4] 0.004 | [5] 0.006 | [6] 0.033

SLC30A9 (UniProt Q6PML9)
inactive: nilotinib -0.026 | [1] 0.013 | dasatinib -0.035 | [2] -0.049 | [3] 0.055 | quisinostat 0.041 | tipifarnib 0.14 | [4] -0.044 | [5] -0.026 | [6] -0.008

SMAD9 (UniProt O15198)
inactive: nilotinib 0.066 | [1] 0.054 | dasatinib 0.062 | [2] -0.028 | [3] -0.038 | quisinostat -0.036 | tipifarnib -0.021 | [4] 0.016 | [5] 0.02 | [6] -0.065

SLC12A6 (UniProt Q9UHW9)
inactive: nilotinib -0.004 | [1] 0 | dasatinib 0.024 | [2] -0.066 | [3] -0.003 | quisinostat -0.013 | tipifarnib 0.012 | [4] -0.001 | [5] -0.022 | [6] 0.026

SYNRG (UniProt Q9UMZ2)
inactive: nilotinib -0.007 | [1] 0.012 | dasatinib 0.009 | [2] 0.036 | [3] 0.001 | quisinostat 0.021 | tipifarnib -0.025 | [4] 0.018 | [5] 0.026 | [6] -0.079

SRSF9 (UniProt Q13242)
inactive: nilotinib 0.02 | [1] 0.01 | dasatinib -0.079 | [2] 0.02 | [3] -0.005 | quisinostat 0.008 | tipifarnib 0.047 | [4] -0.012 | [5] 0.029 | [6] -0.002

STK24 (UniProt B4DR80)
inactive: nilotinib 0.031 | dasatinib 0.092 | [2] 0.086 | [3] -0.005 | quisinostat -0.019 | tipifarnib 0.007 | [4] 0.187 | [5] 0.023 | [6] -0.005
active: [1] 0.298

SHCBP1 (UniProt Q8NEM2)
inactive: nilotinib -0.051 | [1] -0.024 | dasatinib -0.071 | [2] -0.043 | [3] 0.026 | quisinostat -0.019 | tipifarnib -0.035 | [4] -0.009 | [5] -0.019 | [6] -0.016

SURF2 (UniProt Q15527)
inactive: nilotinib -0.192 | [1] -0.052 | dasatinib -0.045 | [2] 0.195 | [3] -0.031 | quisinostat -0.054 | tipifarnib 0.066 | [4] -0.036 | [5] 0.014

TAF1B (UniProt Q53T94)
inactive: nilotinib -0.061 | [1] -0.067 | dasatinib -0.174 | [2] -0.105 | [3] 0.635 | quisinostat -0.064 | tipifarnib -0.103 | [4] 0.017 | [5] 0.015

SMYD3 (UniProt Q9H7B4)
inactive: nilotinib 0.004 | [1] 0.022 | dasatinib -0.101 | [2] 0.01 | [3] -0.029 | quisinostat -0.056 | tipifarnib 0.031 | [4] 0.038 | [5] 0.036 | [6] -0.051

SNRNP40 (UniProt Q96DI7)
inactive: nilotinib 0.018 | [1] 0.03 | dasatinib -0.007 | [2] 0.019 | [3] -0.004 | quisinostat -0.027 | tipifarnib 0.012 | [4] 0.013 | [5] -0.012 | [6] 0.002

SLC11A2 isoform 3 (UniProt P49281)
inactive: nilotinib -0.099 | [1] -0.108 | dasatinib 0.07 | [2] 0.03 | [3] -0.048 | quisinostat -0.112 | tipifarnib -0.089 | [4] 0.055 | [5] -0.042 | [6] 0.111

SIX5 (UniProt Q8N196)
UniProt Q8N196, sequence (Q8N196 whole entry, looked up): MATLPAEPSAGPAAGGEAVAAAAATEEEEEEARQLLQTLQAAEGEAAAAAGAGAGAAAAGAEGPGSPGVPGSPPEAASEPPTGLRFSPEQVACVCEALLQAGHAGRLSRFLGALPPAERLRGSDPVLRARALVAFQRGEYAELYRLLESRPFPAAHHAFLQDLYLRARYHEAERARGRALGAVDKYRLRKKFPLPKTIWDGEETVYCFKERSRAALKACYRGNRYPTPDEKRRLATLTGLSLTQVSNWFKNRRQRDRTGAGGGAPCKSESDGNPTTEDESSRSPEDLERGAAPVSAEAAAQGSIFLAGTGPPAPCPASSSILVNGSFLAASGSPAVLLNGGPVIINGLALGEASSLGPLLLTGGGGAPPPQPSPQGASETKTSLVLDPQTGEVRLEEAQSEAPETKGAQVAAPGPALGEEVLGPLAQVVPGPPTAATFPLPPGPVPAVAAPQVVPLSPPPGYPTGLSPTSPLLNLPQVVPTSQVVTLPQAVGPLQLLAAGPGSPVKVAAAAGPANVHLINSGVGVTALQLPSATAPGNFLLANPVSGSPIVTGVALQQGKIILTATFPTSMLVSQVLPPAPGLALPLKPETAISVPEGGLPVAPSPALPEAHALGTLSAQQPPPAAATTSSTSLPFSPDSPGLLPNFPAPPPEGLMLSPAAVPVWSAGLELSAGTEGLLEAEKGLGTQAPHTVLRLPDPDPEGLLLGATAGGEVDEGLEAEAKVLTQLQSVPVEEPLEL
inactive: nilotinib 0.06 | [1] -0.05 | dasatinib 0.02 | [2] 0.074 | [3] -0.064 | quisinostat -0.141 | tipifarnib 0.02 | [4] 0.08 | [5] 0.092 | [6] -0.025

SPC25 (UniProt Q9HBM1)
UniProt Q9HBM1, sequence (Q9HBM1 whole entry, looked up): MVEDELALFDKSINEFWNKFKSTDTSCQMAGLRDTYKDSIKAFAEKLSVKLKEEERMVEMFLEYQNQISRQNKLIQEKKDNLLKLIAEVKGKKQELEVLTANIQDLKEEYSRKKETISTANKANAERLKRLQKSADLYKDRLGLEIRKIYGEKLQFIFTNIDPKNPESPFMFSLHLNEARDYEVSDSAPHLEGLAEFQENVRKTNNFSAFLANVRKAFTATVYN
inactive: nilotinib 0.042 | [1] -0.02 | dasatinib 0.002 | [2] 0.03 | [3] 0.046 | quisinostat -0.019 | tipifarnib 0 | [4] -0.01 | [5] 0.002 | [6] 0

SHKBP1 (UniProt Q8TBC3)
UniProt Q8TBC3, sequence (Q8TBC3 whole entry, looked up): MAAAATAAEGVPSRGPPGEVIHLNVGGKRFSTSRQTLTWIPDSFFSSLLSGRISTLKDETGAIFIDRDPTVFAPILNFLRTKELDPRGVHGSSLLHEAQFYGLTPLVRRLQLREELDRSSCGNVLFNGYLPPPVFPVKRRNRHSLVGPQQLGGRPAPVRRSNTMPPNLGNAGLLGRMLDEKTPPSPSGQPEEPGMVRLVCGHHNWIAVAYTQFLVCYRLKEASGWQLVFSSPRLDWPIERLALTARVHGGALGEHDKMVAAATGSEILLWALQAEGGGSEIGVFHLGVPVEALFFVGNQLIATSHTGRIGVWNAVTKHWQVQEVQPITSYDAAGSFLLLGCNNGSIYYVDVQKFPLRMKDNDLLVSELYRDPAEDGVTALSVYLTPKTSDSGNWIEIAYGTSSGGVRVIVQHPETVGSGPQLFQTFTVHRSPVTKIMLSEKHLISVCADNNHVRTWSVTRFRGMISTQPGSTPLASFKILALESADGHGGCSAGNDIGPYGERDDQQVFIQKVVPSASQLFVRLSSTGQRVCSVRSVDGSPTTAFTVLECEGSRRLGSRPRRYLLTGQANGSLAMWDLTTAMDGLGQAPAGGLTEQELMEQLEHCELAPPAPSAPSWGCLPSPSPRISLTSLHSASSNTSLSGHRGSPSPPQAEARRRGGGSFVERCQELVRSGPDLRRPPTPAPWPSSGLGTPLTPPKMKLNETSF
inactive: nilotinib 0.055 | [1] 0.098 | dasatinib 0.117 | [2] -0.072 | [3] -0.011 | quisinostat -0.039 | tipifarnib 0.088 | [4] -0.016 | [5] 0.007 | [6] -0.096

SOAT1 (UniProt P35610)
active: nilotinib 0.313
inactive: [1] -0.019 | dasatinib 0.071 | [2] -0.065 | [3] -0.022 | quisinostat -0.12 | tipifarnib 0.072 | [4] -0.042 | [5] 0.045 | [6] -0.013

SPG11 (UniProt Q96JI7)
inactive: nilotinib -0.024 | [1] 0.026 | dasatinib -0.052 | [2] 0.026 | [3] 0.025 | quisinostat -0.048 | tipifarnib -0.007 | [4] -0.017 | [5] 0.05 | [6] -0.046

SMAP2 (UniProt Q8WU79)
inactive: nilotinib -0.058 | [1] 0.026 | dasatinib -0.013 | [2] 0.037 | [3] 0.06 | quisinostat 0.072 | tipifarnib -0.038 | [4] 0.076 | [5] 0.026 | [6] 0.022

TAOK2 (UniProt Q9UL54)
UniProt Q9UL54, sequence (Q9UL54 whole entry, looked up): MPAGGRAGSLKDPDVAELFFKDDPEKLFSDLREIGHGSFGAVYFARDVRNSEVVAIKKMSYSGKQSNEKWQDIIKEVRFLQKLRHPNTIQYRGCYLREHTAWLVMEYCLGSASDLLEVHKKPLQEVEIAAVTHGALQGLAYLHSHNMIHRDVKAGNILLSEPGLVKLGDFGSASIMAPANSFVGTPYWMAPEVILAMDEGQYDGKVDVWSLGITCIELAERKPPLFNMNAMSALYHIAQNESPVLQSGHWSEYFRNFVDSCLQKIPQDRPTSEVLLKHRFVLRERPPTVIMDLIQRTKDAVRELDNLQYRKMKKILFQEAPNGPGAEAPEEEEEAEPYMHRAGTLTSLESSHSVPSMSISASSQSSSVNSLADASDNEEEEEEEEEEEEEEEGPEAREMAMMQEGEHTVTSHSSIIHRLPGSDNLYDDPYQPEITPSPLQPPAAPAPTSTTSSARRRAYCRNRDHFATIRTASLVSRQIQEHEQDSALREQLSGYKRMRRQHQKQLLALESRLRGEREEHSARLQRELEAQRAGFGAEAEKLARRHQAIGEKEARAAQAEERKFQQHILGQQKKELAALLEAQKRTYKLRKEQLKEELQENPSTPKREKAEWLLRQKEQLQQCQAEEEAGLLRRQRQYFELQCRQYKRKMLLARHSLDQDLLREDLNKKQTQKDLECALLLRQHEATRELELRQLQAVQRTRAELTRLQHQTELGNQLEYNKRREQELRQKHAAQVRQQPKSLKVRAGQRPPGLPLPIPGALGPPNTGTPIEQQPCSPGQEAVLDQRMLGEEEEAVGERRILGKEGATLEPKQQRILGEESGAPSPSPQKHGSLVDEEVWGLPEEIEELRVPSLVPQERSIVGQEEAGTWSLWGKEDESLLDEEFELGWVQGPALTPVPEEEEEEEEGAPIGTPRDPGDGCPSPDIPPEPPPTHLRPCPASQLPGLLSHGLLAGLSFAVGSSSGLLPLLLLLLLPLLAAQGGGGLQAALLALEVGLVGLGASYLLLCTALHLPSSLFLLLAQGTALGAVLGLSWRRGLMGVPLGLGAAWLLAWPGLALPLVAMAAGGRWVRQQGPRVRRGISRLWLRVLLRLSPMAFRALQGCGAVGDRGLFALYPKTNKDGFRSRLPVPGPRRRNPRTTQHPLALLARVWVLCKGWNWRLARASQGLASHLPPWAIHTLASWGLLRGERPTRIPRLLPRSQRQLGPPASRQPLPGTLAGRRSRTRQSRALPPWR
active: quisinostat -0.516
inactive: nilotinib 0.033 | [1] -0.069 | dasatinib -0.231 | [2] 0.012 | [3] 0.052 | tipifarnib 0.033 | [4] 0.022 | [5] -0.008

SSNA1 (UniProt O43805)
UniProt O43805, sequence (O43805 whole entry, looked up): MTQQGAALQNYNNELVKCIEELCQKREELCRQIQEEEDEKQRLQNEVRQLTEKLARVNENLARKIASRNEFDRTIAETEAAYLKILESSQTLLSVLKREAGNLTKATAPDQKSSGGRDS
inactive: nilotinib -0.038 | [1] 0.057 | dasatinib -0.004 | [2] -0.004 | [3] -0.079 | quisinostat 0.081 | tipifarnib 0.007 | [4] -0.039 | [5] 0.006 | [6] 0.019

SMC6 (UniProt Q96SB8)
UniProt Q96SB8, sequence (Q96SB8 whole entry, looked up): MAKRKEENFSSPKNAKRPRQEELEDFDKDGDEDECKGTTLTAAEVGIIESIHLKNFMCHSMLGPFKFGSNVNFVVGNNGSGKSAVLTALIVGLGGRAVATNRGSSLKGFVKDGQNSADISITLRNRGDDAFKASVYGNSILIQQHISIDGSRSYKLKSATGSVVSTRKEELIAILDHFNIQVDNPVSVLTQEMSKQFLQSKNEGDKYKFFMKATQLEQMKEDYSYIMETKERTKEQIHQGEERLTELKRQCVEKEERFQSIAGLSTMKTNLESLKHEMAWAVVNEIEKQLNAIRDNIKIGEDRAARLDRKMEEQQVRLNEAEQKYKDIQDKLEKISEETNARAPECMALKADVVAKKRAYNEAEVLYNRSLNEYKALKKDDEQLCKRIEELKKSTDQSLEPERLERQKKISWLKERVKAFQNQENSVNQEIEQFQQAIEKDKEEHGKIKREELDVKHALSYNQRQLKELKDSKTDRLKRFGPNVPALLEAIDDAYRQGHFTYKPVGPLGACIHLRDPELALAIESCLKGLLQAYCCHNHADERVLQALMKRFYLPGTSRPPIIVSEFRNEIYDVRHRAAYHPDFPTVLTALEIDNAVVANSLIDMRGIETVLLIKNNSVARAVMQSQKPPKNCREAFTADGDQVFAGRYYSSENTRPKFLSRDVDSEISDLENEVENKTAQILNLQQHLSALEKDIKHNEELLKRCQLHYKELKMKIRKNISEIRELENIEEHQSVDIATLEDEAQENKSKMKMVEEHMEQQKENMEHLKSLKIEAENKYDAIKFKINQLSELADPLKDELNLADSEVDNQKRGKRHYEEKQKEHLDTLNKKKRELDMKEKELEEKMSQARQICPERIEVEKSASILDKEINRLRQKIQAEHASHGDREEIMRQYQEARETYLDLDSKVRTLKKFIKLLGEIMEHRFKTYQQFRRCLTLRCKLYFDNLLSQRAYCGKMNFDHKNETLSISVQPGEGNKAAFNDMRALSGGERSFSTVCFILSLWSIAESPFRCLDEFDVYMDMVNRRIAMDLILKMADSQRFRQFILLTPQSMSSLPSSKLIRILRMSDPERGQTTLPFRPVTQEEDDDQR
inactive: nilotinib 0.006 | [1] 0 | dasatinib -0.021 | [2] -0.019 | [3] 0.012 | quisinostat -0.012 | tipifarnib -0.06 | [4] 0.034 | [5] 0.001 | [6] 0.013

SNRPD2 (UniProt P62316)
UniProt P62316, sequence (P62316 whole entry, looked up): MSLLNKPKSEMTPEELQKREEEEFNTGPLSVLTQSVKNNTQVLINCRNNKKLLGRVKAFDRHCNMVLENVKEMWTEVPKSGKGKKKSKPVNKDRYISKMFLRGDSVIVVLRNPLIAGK
inactive: nilotinib 0.014 | [1] 0.015 | dasatinib 0.024 | [2] 0.015 | [3] -0.02 | quisinostat 0.007 | tipifarnib 0.014 | [4] -0.027 | [5] 0 | [6] -0.002

SNRPF (UniProt P62306)
inactive: nilotinib -0.044 | [1] 0.063 | dasatinib 0.005 | [2] 0.013 | [3] -0.156 | quisinostat -0.276 | tipifarnib -0.037 | [4] 0 | [5] -0.044 | [6] 0.013

SNAP23 (UniProt O00161)
inactive: nilotinib 0.001 | [1] 0.015 | dasatinib 0.045 | [2] -0.013 | [3] 0 | quisinostat 0.035 | tipifarnib 0.036 | [4] -0.019 | [5] -0.016 | [6] 0.031

STK26 (UniProt Q9P289)
active: [1] 0.25
inactive: nilotinib -0.033 | dasatinib 0.102 | [2] 0.044 | [3] 0.029 | quisinostat -0.035 | tipifarnib -0.013 | [4] 0.104 | [5] 0.002 | [6] -0.008

TAF11 (UniProt Q15544)
UniProt Q15544, sequence (Q15544 whole entry, looked up): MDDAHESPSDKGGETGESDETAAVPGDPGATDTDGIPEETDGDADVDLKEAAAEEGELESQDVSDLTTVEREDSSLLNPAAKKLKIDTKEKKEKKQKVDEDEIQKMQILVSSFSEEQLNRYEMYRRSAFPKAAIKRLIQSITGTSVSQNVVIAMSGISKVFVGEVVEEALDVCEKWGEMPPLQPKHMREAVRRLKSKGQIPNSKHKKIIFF
inactive: nilotinib 0.05 | [1] -0.049 | dasatinib -0.142 | [2] -0.034 | [3] -0.051 | quisinostat -0.085 | tipifarnib 0.057 | [4] 0.046 | [5] -0.03

SMC4 (UniProt Q9NTJ3)
inactive: nilotinib -0.01 | [1] 0.009 | dasatinib -0.03 | [2] 0.016 | [3] 0.003 | quisinostat -0.014 | tipifarnib -0.003 | [4] 0.027 | [5] 0.009 | [6] -0.023

SNRPD3 (UniProt P62318)
UniProt P62318, sequence (P62318 whole entry, looked up): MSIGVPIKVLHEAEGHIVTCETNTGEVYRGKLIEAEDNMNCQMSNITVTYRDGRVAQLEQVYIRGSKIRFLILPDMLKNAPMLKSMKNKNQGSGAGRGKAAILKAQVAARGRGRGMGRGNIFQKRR
inactive: nilotinib 0.028 | [1] -0.006 | dasatinib 0.016 | [2] -0.034 | [3] 0.009 | quisinostat -0.002 | tipifarnib -0.002 | [4] 0.029 | [5] 0.004 | [6] 0.001

From the supplement of paper PMC10849652
